PolyA inh – yeast polyadenylation inhibition | S. cerevisiae SKY197-pL101 polyadenylation reporter, beta-gal luminescence; efflux-impaired pdr1/pdr3 knockout yeast; score 100 = 6 SD above DMSO | activity score, % at 12 µM | 300,000 tested, 0.02% active | AID 1875;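 active = lowest replicate activity score at least 50, where 100 means six control SD above control mean; inconclusive = lowest score under 50 but half or more replicates reach 50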;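 also: yeast exposed to compound for 9 h at 30 °C; higher score means more reporter readthrough which indicates perturbed polyadenylation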
DAX1 inh-1 – inhibits human nuclear receptor DAX1. HEK293 Gal4-DAX1 luciferase reporter, luminescence. inhibition, % at 6.75 µM. 340,000 tested, 0.99% active. AID 504766;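 active = inhibition above the mean over all tested compounds plus 3 SD, cut at about 4.2% in these data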;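 also: 0% = DAX1-transfected cells with DMSO and 100% = empty-vector control cells with DMSO; inhibition shows as a rise in luminescence from relieved DAX1 repression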
Target sequence (P51843 207-470 limits assumed): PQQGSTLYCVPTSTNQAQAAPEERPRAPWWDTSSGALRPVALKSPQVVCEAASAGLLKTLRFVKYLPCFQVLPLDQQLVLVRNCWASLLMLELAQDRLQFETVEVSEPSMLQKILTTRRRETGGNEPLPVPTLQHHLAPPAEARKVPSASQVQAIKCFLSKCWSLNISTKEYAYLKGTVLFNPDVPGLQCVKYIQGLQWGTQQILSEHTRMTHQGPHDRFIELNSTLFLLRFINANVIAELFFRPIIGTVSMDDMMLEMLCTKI
hgDAF-12 ag – agonists of H. glycines DAF-12 nuclear receptor; HEK293 GAL4-hgDAF12 UAS-luciferase reporter, agonist luminescence; normalized to butyrate control; 370,000 tested, 1.8% active; AID 687014; activation, % at 6.8 µM;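 active = activation above a cutoff set at the mean of all screened compounds plus 3 SD, cut at about 10% in these data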;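 also: 0% = DMSO wells and 100% = sodium butyrate wells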
DAX1 inh-2 – DAX1 (NR0B1) inhibition, primary screen. HEK293T StAR-luciferase reporter, SF-1/DAX-1 repression relief. AID 652010. inhibition, % at 6.8 µM. 370,000 tested, 1.1% active;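 active = inhibition above the mean over all tested compounds plus 3 SD, cut at about 3.6% in these data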;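 also: 0% = DAX-1 cells with DMSO and 100% = cells lacking DAX-1 with DMSO; higher inhibition means more luminescence from relief of DAX-1 repression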
hcDAF-12 act – activates DAF-12 receptor from parasite H. contortus. HEK293 hcDAF-12 lit1-tk-luc reporter, luminescence; 0% DMSO, 100% Δ7-dafachronic acid. activation, % at 6.8 µM. 370,000 tested, 1.4% active;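 active = activation above the mean of all tested compounds plus 3 SD, cut at about 5.5% in these data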;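 also: 100% = response to 3 µM Δ7-dafachronic acid high control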
ssDAF12 agonist – activates DAF-12 receptor from parasite S. stercoralis; HEK293 ssDAF-12/GRIP1 lit1-tk-luc reporter, luminescence; % of 3 µM dafachronic acid response; activation, % at 6.8 µM; 370,000 tested, 1% active; AID 652126;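 active = activation above the mean over all tested compounds plus 3 SD, cut at about 0.9% in these data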;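 also: 0% = DMSO-only wells and 100% = 3 µM delta7-dafachronic acid wells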
LXR ag – LXR-beta agonism as hcDAF-12 counter-screen; shares compounds with hcDAF-12 act; HEK293 Gal4-LXR tk-luc reporter, luminescence, 24 h; normalized: DMSO 0%, positive control 100%; activation, % at 6.8 µM; 3,400 tested, under 10 active; AID 743027;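 active = mean percent activation of the reporter above a cutoff set as the average over tested compounds plus their standard deviation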
Target sequence (P55055 whole entry, looked up, the tested form may be a part): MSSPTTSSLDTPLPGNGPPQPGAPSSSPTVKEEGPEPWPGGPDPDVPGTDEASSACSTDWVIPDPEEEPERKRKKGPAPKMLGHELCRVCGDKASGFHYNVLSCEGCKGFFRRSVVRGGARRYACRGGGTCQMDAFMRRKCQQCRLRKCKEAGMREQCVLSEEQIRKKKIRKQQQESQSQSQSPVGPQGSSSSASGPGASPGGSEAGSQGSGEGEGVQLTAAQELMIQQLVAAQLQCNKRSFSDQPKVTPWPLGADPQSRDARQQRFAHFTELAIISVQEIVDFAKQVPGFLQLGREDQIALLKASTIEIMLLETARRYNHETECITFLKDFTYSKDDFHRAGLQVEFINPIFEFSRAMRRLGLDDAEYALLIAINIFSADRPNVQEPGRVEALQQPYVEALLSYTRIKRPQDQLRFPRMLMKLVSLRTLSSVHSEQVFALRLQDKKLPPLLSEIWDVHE
hcDAF12 ag – hcDAF-12 agonism, confirmation assay. shares compounds with hcDAF-12 act. HEK293 hcDAF-12 lit1-tk-luc reporter, luminescence; % of Δ7-dafachronic acid response. activation, % at 6.8 µM. 3,400 tested, 61% active. AID 743032;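 active = mean activation across triplicate tests above the threshold derived from the earlier primary screen, cut at about 5.5% in these data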;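 also: 0% = DMSO only wells and 100% = 3 µM Δ7-dafachronic acid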
Numbers without * were called inactive; u = inconclusive; x = no result given. Most compounds without a hit are left out; they make up all but 4.1% or so of the library.

SMILES | PolyA inh | DAX1 inh-1 | hgDAF-12 ag | DAX1 inh-2 | hcDAF-12 act | ssDAF12 agonist | LXR ag | hcDAF12 ag
O=C(NCc1ccccc1)c1cc(-c2cccs2)on1 | -15 | 2 | 5 | 1 | 1 | -1 | x | x
Cc1ccc(NC(=O)c2ccc3nc[nH]c3c2)nc1 | 4 | 1 | 7 | 9.6* | 8.9* | 0 | 1 | 5
COc1ccc(N2C(=O)CC(N3CCN(S(=O)(=O)c4cc(C)ccc4C)CC3)C2=O)cc1 (centres undefined) | -8 | -1 | -1 | 0 | 0 | -1 | x | x
CC(C)CN(CC(C)C)C(=O)c1cc2c(=O)n3ccccc3nc2s1 | 9 | 1 | -3 | 0 | -1 | -1 | x | x
COc1ccc(NC(=O)[C@@]2(CC(=O)O)CC(/C=C/c3ccccc3)=NO2)cc1 | -4 | 1 | 1 | 0 | 7.9* | 0 | 0 | 1
Cn1c(NC(=O)c2cc(-c3ccc4c(c3)OCO4)nc3ccccc23)cc(=O)n(C)c1=O | -2 | 2 | 3 | 1 | 1 | 0 | x | x
CC(=O)c1cc(O)c2ccccc2c1O | -8 | 2 | 2 | 0 | 10* | 0 | 0 | 3
O=C(CNC(=O)c1ccc2c(c1)OCO2)NCCOc1ccc(Cl)cc1 | x | 0 | 6 | -2 | -1 | -1 | x | x
CCCCCCCCN1C(=O)[C@@H](CC(=O)N2CCCC2)C[C@@]2(C(=O)OC)C1=C[C@H](C(C)C)O[C@@H]2C1CC1 | x | x | 0 | -1 | 0 | -1 | x | x
N/C(=N\OC(=O)COc1ccc(Br)cc1Cl)c1ccccn1 | -15 | -1 | 8 | 4.2* | 9.8* | 0 | 1 | 7.6*
COc1cc2c(cc1NC(=O)C1CCCO1)oc1ccccc12 (centres undefined) | x | 1 | 15* | 3 | 12* | 2.3* | 1 | 17*
C=Cc1ccc(C(=O)N2CCC(n3nnc4ncccc43)CC2)cc1 | x | x | 2 | 1 | -1 | -1 | x | x
CC(=O)N1CCN(C(=O)c2ccc(CNC(=O)c3cccc(Br)c3)cc2)CC1 | x | x | -2 | 0 | -2 | -1 | x | x
Cc1ccc(-c2cc(C(=O)n3cnc4ccccc43)c3ccccc3n2)cc1C | -1 | 1 | 7 | 3 | 8.1* | 1.5* | 0 | 4
O=c1cccc2n1Cc1cc3ccccc3nc1-2 | 8 | 3 | 10 | 2 | 14* | 0 | 1 | 9.7*
Nc1ccn([C@@H]2O[C@H](C(=O)N3CCCN(Cc4cccs4)CC3)[C@@H](O)[C@H]2O)c(=O)n1 | x | x | -4 | 1 | 1 | -1 | x | x
Cc1ccccc1NC(=O)[C@H]1CC(=O)O[C@@H]1c1ccccc1 | x | x | 2 | 0 | -1 | -2 | x | x
O=c1c(=NNc2ccccc2Cl)c(=O)c2ccccc12 | x | 3 | 4 | 0 | 7.9* | 0 | 2 | 24*
O=C(Nc1ccccc1N1CCCCC1)c1ccc(-c2cccc(Cl)c2)o1 | 9 | -2 | 2 | 0 | 7.4* | -1 | 0 | 5
CCN1CCN(C(=O)c2cc3c(=O)n4ccccc4nc3s2)CC1 | 2 | 0 | 0 | 1 | 3 | 0 | x | x
CC(=O)/C(N=Nc1cc(C)ccc1O)=C(\C)O | -3 | 2 | 0 | 0 | 9.2* | 0 | 0 | 6.3*
COc1cccc(-c2nnc(Nc3nc4c(F)cccc4s3)o2)c1 | -3 | 0 | 9 | 3 | 8.3* | 0 | 0 | 6.8*
CC1(C)CC(=O)N(CC(=O)N2CCN(c3ccc(F)cc3)CC2)c2ccccc2S1(=O)=O | x | x | -2 | 0 | -1 | -2 | x | x
Cc1ccc(NC(=O)c2noc3c2CCCCC3)cc1 | -8 | 2 | 11* | 3 | 10* | 1.2* | 2 | 8.2*
O=C(NCc1ccccc1)N1CCN(Cc2nc3ccccc3c(=O)[nH]2)CC1 | x | x | 1 | 0 | -4 | -1 | x | x
SMILES | PolyA inh | DAX1 inh-1 | hgDAF-12 ag | DAX1 inh-2 | hcDAF-12 act | ssDAF12 agonist | LXR ag | hcDAF12 ag
COc1cccc(C2CC(c3ccccc3)Nc3ncnn32)c1 (centres undefined) | -14 | 0 | 2 | 0 | 2 | -1 | x | x
O=C(O)c1ccccc1-c1noc(-c2ccccc2F)n1 | x | x | 12* | x | 7.3* | 0 | 1 | 5
Cc1ccc2c(c1)-c1c(cnn1CC(=O)NCCc1ccccc1F)CO2 | x | x | -1 | 0 | 0 | -2 | x | x
Cc1[nH]c2ccccc2c1/C=N/NC(=O)CCC(=O)NCc1ccccc1 | -2 | 1 | 6 | 0 | 2 | 1 | x | x
COc1cc(C=C2C(=O)OC(C)(C)OC2=O)ccc1OCC(=O)Nc1ccccc1 | 2 | 2 | 8 | 1 | 7.1* | 0 | 0 | 3
O=C(COC(=O)COc1ccccc1[N+](=O)[O-])Nc1ccccc1Br | -4 | 0 | 1 | 0 | 3 | -1 | x | x
O=C(Nc1ccc2c(c1)OCCO2)C(=O)NC1CC1 | 35 | 1 | 8 | 2 | 6.8* | 0 | 1 | 5
CC(C)(C)c1ccc(C2(C)NC(=O)NC2=O)cc1 (centres undefined) | 12 | 2 | 1 | 0 | 8.7* | -1 | 0 | 2
O=C(CCCCCn1c(=S)[nH]c2cc3c(cc2c1=O)OCO3)N1CCN(c2ccccc2)CC1 | 11 | 0 | 2 | -1 | 6.8* | -1 | 0 | -1
CC(=O)c1c(C)nc(Nc2nc3ccccc3s2)nc1C | -10 | x | 9 | 1 | 11* | 1.6* | 2 | 13*
CCC(C)N(C(=O)CNc1nnnn1-c1ccccc1)C(C)CC (centres undefined) | x | x | -2 | 0 | -1 | -1 | x | x
Cc1ccc(S(=O)(=O)N2CCOCC2)cc1C(=O)Nc1nc2ccccc2[nH]1 | -10 | 0 | 3 | 2 | 7.9* | 0 | 0 | 5
OC(COc1cccc2ccccc12)CN1CCOCC1 (centres undefined) | x | 1 | -5 | 0 | 0 | 0 | x | x
O=S(=O)([N-]c1nc2ccccc2nc1-[n+]1ccc(-c2ccncc2)cc1)c1ccccc1 | 6 | 2 | 10 | 2 | 6.9* | 0 | 0 | 3
Cc1cc(N/C=C(\C#N)S(=O)(=O)c2ccccc2Cl)nc(C)n1 | 13 | 0 | 1 | 0 | 1 | -1 | x | x
COc1ccc(CN2C(C(=O)NCC(C)C)CSCCS2(=O)=O)cc1 (centres undefined) | x | x | 7 | 0 | -2 | 0 | x | x
COc1ccc(C(=O)C(=O)c2ccc(OCCO)cc2)cc1 | -15 | 0 | 2 | 0 | -1 | -1 | x | x
S=C(SCc1nc(-c2ccc(Cl)cc2)no1)N1CCSCC1 | x | x | 1 | 0 | 4 | 0 | x | x
O=C(Nc1ccc(O)cc1)c1ccc2c(c1)C(=O)N(N1C(=O)c3ccccc3C1=O)C2=O | 12 | 1 | -1 | -1 | 0 | -1 | x | x
